From PubChem BioAssay
ELG1 genotoxic = inducers of genotoxicity in HEK293T ELG1-luciferase cells. hit rate 1.3% among 330,000. HEK293T ELG1-luciferase reporter, luminescence, 16 h. AID 504466. Potency, µM (top dose mostly 46 µM), inactives show at the highest dose activity change, positive = activation, most hits filed as activators; note: % of control where 0% means no effect; nearly all actives have a fitted effect of over 60% in size
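HEK293T cells expressing luciferase-tagged ELG1 were exposed to compound or DMSO vehicle for 16 hr at 37 °C and 5% CO2. Luciferase activity was then measured with ONE-Glo after 30 min at room temperature.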
NPC1 prom act = activates the NPC1 promoter; Potency, µM (series often up to 9.22 µM), for inactives: at the top dose activation, usual class: activators; AID 485313; Huh7 NPC1 promoter luciferase reporter, 24 h; hit rate 2.4% among 320,000; note: % of control where 0% means no effect; nearly all actives have a fitted effect of over 60% in size
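Huh7 cells stably carrying NPC1 promoter–luciferase, plated in Opti-MEM with 10% FBS for 2 h, were exposed to compound in DMSO for 24 h at 37 °C; luciferase reagent was added for 10 min and luminescence read.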
Luc counter = Kinase-Glo luciferase inhibition (counter-screen) | Q27757 | Kinase-Glo luciferase, ATP luminescence, 8 min | Potency, µM (highest dose often 38.3 µM), without a hit: at the highest dose activity change, negative = inhibition, hits mostly inhibitors | hit rate 0.28% among 200,000; note: % is set by controls: 0 for no effect and ±100 for the full control effect; nearly all actives have a fitted effect of over 60% in size
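Compound is pinned into ATP-containing buffer (10 uM ATP, imidazole pH 7.2, 7 mM MgCl2). Kinase-Glo luciferase reagent is then added. Light output is recorded following an 8-min room-temperature incubation.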
SMN2 splice up = SMN2 splice variant enhancement | Potency, µM (doses to about 46.1 µM), inactives show top-dose activity change, positive = activation, actives largely listed as activators | HEK293 SMN2-luciferase splicing reporter, luminescence, 30-36 h | AID 1458 | hit rate 2.8% among 210,000; note: % of control where 0% means no effect; nearly all actives have a fitted effect of over 55% in size
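HEK293 cells carry an SMN2 minigene-luciferase reporter in which exon 7 inclusion puts luciferase in frame. Cells were seeded at 2000 cells/well, attached for 10-12 hours, then exposed to compounds for 30-36 hours at 37C before ONE-Glo luminescence.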
FLuc modulator = firefly luciferase modulation, counter-screen for miR-21 project | purified FLuc, Km substrates, luminescence inhibition | hit rate 6.9% among 360,000 | Potency, µM (highest dose often 57.5 µM), without a hit: at the highest dose activity change, negative = inhibition, usual class: inhibitors | P08659;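 note: plate controls were vehicle for no effect and reference inhibitor for full effect; nearly all actives have a fitted effect of over 55% in size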
Target sequence (P08659 whole entry, looked up): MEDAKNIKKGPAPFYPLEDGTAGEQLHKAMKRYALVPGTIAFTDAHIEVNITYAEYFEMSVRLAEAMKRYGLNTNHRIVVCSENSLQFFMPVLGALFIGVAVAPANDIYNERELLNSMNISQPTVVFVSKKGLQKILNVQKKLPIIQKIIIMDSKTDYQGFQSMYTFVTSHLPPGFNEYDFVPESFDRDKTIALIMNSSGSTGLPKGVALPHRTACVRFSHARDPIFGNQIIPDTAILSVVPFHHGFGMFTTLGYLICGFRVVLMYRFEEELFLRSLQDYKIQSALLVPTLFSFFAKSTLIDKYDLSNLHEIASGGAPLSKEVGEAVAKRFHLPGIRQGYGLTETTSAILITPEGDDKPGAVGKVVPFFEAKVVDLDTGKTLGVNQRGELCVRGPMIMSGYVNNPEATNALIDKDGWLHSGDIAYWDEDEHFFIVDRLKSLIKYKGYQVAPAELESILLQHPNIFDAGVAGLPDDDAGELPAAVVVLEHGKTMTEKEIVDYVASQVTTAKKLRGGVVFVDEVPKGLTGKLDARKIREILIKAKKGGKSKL
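Biochemical qHTS of compounds, final roughly 60 µM downward over six points, against 10 nM purified firefly luciferase using Km concentrations of substrates (10 uM D-luciferin, 10 uM ATP) in Tris acetate pH 7.5 buffer; luminescence output.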
Rab9 promoter act = activators of Rab9 promoter; Huh7 Rab9 promoter-luciferase reporter, luminescence, 24 h; AID 485297; Potency, µM (series often up to 9.22 µM), inactives show at the top dose activation, negative = inhibition, most hits filed as activators; hit rate 2.8% among 320,000; note: % of control where 0% means no effect; nearly all actives have a fitted effect of over 60% in size
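Steps: seed 1500 Huh7 Rab9-luc cells per well, rest 2 h at 37 °C; add compound in DMSO; incubate 24 h; add luciferase reagent, 10 min ambient; read luminescence.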
An asterisk follows results filed as active; ? = inconclusive; . = not tested or not shown; [ ] = another dose, or the depositor's remark. Hits are enriched below; roughly 7.4% of the tested compounds scored in any of these assays. Calls come from the whole dose curve; as a rule, active = well fitted curve in the direction sought with a large enough effect; inconclusive = small, poorly fitted or top-dose-only effect, or another doubt; inactive = no such curve, though single readings can be large; an effect the other way counts as inactive or inconclusive. Potency is the fitted concentration of half-maximal effect.

SMILES	ELG1 genotoxic	NPC1 prom act	Luc counter	SMN2 splice up	FLuc modulator	Rab9 promoter act
O=C(NCCNc1ccccc1[N+](=O)[O-])c1cc(F)c(F)cc1Cl	?	?	.	.	19µM*	?
COc1cccc(C2c3c(-c4ccccc4)n[nH]c3C(=O)N2c2ccc(C(=O)O)cc2)c1 (stereo unspecified)	1%	-3%	-1%	-12%	-13%	-4%
CSc1nnc(N2C(=O)C(O)=C(C(=O)c3ccco3)C2c2ccccc2)s1 (stereo unspecified)	-6%	-2%	.	.	-3%	4%
Cc1c(C(=O)OCC(=O)N2C(C)CCCC2C)oc2ccccc12 (stereo unspecified)	?	?	.	.	17µM*	?
Cc1cccc(S(=O)(=O)Nc2cccc(-c3ccc(N4CCCCC4)nn3)c2)c1	.	.	.	.	3.4µM*	.
COc1ccc(N2C(=O)c3cc4ccccc4cc3C2=O)cc1	-1%	23%	.	.	0%	1%
O=C(CCN1C(=O)S/C(=C/c2ccc(F)cc2)C1=O)Nc1ccc(O)c(C(=O)O)c1	-1%	-3%	.	.	?	1%
O=C(/C=C(\O)c1ccccc1)c1ccccc1O	.	.	-5%	?	.	.
CCc1cccc(NC(=O)CCc2c(C)nn(-c3ccc(N4CCOCC4)nn3)c2C)c1	3%	13%	.	.	17µM*	8%
O=C(Nc1ccc(F)c(Cl)c1)c1nsc(Cl)c1Cl	21µM*	2.2µM*	.	.	2.4µM*	2.8µM*
O=c1c(-c2ccccc2)c[nH]n1-c1cccc([N+](=O)[O-])c1	18%	?	-10%	.	15µM*	?
COc1cc(NC(=O)c2ccc(C)cc2)c(OC)cc1NC(=O)CN1CCCCC1	-5%	23%	3%	-1%	19µM*	21%
CC(C)N(Cc1ccccc1)C(=O)Cn1ncc2c3ccccc3n(Cc3ccccc3)c2c1=O	.	.	.	5%	-3%	.
CCOC(=O)c1ccc(CSc2nnc(N)s2)cc1	23µM*	?	-1%	?	17µM*	?
COc1ccc2oc(C(=O)OCC(=O)NCC3CCCO3)c(C)c2c1 (stereo unspecified)	17%	-1%	.	.	?	-1%
Cc1cc(=O)n2[nH]c(-c3cccnc3)nc2n1	1%	-4%	?	-24%	17µM*	1%
Cc1ccc(OCC(=O)NCC(=O)Nc2ccc(F)cc2)c([N+](=O)[O-])n1	-3%	-4%	1%	0%	6%	1%
CCc1nc2sc3c(c2c(=O)n1N)CCC3	-2%	0%	-8%	-18%	3%	-5%
COc1ccc(C(=O)CC(=O)c2ccc(OC)cc2)cc1	6%	19%	.	.	19µM*	15%
NNC(=O)c1ccc(Cn2cc(Br)cn2)cc1	-1%	-2%	-1%	-7%	1%	1%
O=C(Nc1ccc2c(c1)OCO2)Nc1ccc(Br)cn1	7.3µM*	4µM*	-2%	13µM*	6µM*	1.6µM*
CCOC(=O)C1CCN(S(=O)(=O)c2cc(-c3onc(C)c3C)ccc2OC)CC1	.	.	.	.	4%	.
COc1ccc2c(c1OC)C(=O)N1N=C(c3ccc(Br)cc3)CC21 (stereo unspecified)	0%	3%	-6%	-30%	24µM*	7%
Clc1ccc(-c2csc(N3CCC(c4ccccc4)C3)n2)cc1 (stereo unspecified)	?	3.5µM*	-4%	2%	2.7µM*	3.5µM*
CC(=C/c1ccccc1)/C=N/NC(=O)c1ccc2nc[nH]c2c1	10%	16%	-4%	?	5.4µM*	20%
Cc1csc(NC(=O)CCC(=O)c2cccs2)n1	-18%	6%	-4%	-13%	-13%	7%
CCOc1ccc(-c2cc(C(=O)NCCCn3ccnc3)c3ccccc3n2)cc1	-8%	11%	-7%	21%	6µM*	19%
Cc1ccc(C(=O)Nc2cccc(N3C(=O)C4CCC(C)CC4C3=O)c2)cc1 (stereo unspecified)	5%	1%	.	.	7.6µM*	23%
O=C(c1cccc(F)c1)N1CCC2(CC1)CN(C(c1ccccc1)c1ccccc1)C2	.	.	-1%	-21%	.	.
